The values below come from PubChem BioAssay AID1852 (Sanford-Burnham Center for Chemical Genomics, 2009).

The term inhibition denotes the relative decrease from the control value, in per cent.

Among all 2,500 compounds or so, about 1,100 (44%) were called active.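 How the source made its calls: active means inhibition above 50% at 4 µM in the single-point screen; inactive means inhibition of 50% or less.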 The set was probably picked from earlier hits. Some of the results follow.

The nature of the experiment: TNF-a-driven NF-kB reporter inhibitors, primary screen, selectivity assay for NOD1/NOD2 signaling inhibitor project, cell-based, HEK293T NF-kB-Luc, luminescence (AID 1852). The following applies: TNF-a induced, 14 h, at 4 µM, stronger effect = higher value.
Regarding `Cc1noc(C)c1CSc1nc2ccccc2nc1NS(=O)(=O)c1ccc(Cl)cc1`, the inhibition is 102% (active). The figure for `CCN(CC)c1ccc(S(=O)(=O)N2CCOCC2)cc1NC(=O)CN1CCc2ccccc2C1` is 21.6% (inactive). Turning to `O=c1c(C(c2ccccc2)c2c(O)sc3ccccc3c2=O)c(O)sc2ccccc12`, the inhibition is 77.7% (active). As for `Cc1ccc(NS(=O)(=O)c2ccc(C(=O)N3CCN(c4ncccn4)CC3)cc2)cc1`, the inhibition is 61.5% (active). Regarding `Cc1ccccc1/C=C1\Sc2ccc(C(=O)N3CCN(c4ccccn4)CC3)cc2N(C)C1=O`, the inhibition was 22.2% (inactive). As for `COc1ccc2cc3c(N)nn(C(=O)c4ccccc4[N+](=O)[O-])c3nc2c1`, the inhibition is 79.5% (active). On to `Cc1ccc(-c2csc(NC3OC(=O)c4ccccc43)n2)cc1` (centres undefined), for which the inhibition was 74.1% (active). Consider `NC(=O)c1c(NC(=O)CCCC(=O)O)sc2c1CCCCCC2`, for which the inhibition is 16.7% (inactive).

With `COc1cccc(C(=O)Nc2sc3c(c2C(=O)O)CCCC3)c1`, the inhibition is 30.7% (inactive). Take `CC1CCCC(NC(=O)NC(=O)CCl)C1C` (centres undefined): the inhibition was 69.1% (active).

For the compound `CCc1nc2ccccc2c(C(=O)OCC(=O)Nc2cccc(S(=O)(=O)N3CCOCC3)c2)c1C`, the inhibition is -0.6% (inactive). With `CC(C)(C)c1ccc(-c2noc(CCC(N)=O)n2)cc1` the figure was 73.6% (active); with `CC(=O)Oc1c(C)cc(Cl)cc1C(=O)Nc1ccc([N+](=O)[O-])cc1Cl`, 98.1% (active). As for `O=[N+]([O-])c1ccc(O)c(Nc2ncnc3ccc(Br)cc23)c1`, the inhibition was 14.6% (inactive). Consider `COc1ccccc1-c1cc(C(F)(F)F)nc(S(=O)(=O)CCCC(=O)N2CCOCC2)n1`, for which the inhibition was 51.1% (active). In the case of `O=[N+]([O-])c1cc([N+](=O)[O-])c2oc(-c3ccccc3)c(Br)c2c1O`, the inhibition is 66% (active). With `COC(=O)/C(=C\c1cc(OC)c(OC)c(OC)c1)c1nc2ccccc2[nH]1` the figure was -13.3% (inactive); with `CCCn1c(SCC(=O)Nc2nc3c(s2)CCCC3)nc2c1c(=O)n(C)c(=O)n2C`, 71.4% (active). With `Cc1[nH]n(-c2ncc(-c3ccccc3)s2)c(=O)c1C(c1ccc(Cl)cc1)C(C#N)C#N` (centres undefined), the inhibition was 28.2% (inactive). With `O=C(c1ccc(S(=O)(=O)N2CCCCC2)cc1)N1CCN(CCN2C(=O)c3cccc4cccc(c34)C2=O)CC1` the figure was 31% (inactive); with `CSCc1nnc(NC(=O)c2ccc(S(=O)(=O)N(CC(C)C)CC(C)C)cc2)o1`, 80.1% (active); with `COc1ccc(S(=O)(=O)N2CCCC(C(=O)NCc3ccncc3)C2)cc1Cl` (centres undefined), 8.9% (inactive).

In the case of `CCC1CCCCN1S(=O)(=O)c1ccc(NC(=O)c2ccncc2)cc1` (centres undefined), the inhibition was 9.7% (inactive). Consider `COc1ccccc1CN(Cc1nc2ccccc2c(=O)[nH]1)S(=O)(=O)c1ccc2ccccc2c1`, for which the inhibition is 92.1% (active). The figure for `Cc1ccc(S(=O)(=O)Nc2ccc(Br)cc2/C=N/n2cnnc2)cc1` is 47.3% (inactive); for `N=C1SC(c2ccccc2)C(=O)N1c1ncc(Cc2ccccc2)s1` (centres undefined) it is 107% (active). `Cc1ccnc(OC(C(=O)O)C(OCc2ccccc2)(c2ccc(F)cc2)c2ccc(F)cc2)n1` (centres undefined): the inhibition was -7.9% (inactive). With `Cc1ccc(-c2n[nH]c(=S)n2/N=C/c2ccncc2)cc1` the figure was 4.6% (inactive); with `Cc1ccc(S(=O)(=O)N2CCN(CCC#N)CC2)cc1`, 44.4% (inactive). On to `O=C(Nc1cccc(Br)c1)c1ccc(Cl)c(S(=O)(=O)N2CCOCC2)c1`, for which the inhibition is 45.4% (inactive). As to `O=S(=O)(Nc1nc2ccccc2nc1N1CCN(c2ccccc2F)CC1)c1ccc(Cl)cc1`, the inhibition was 86.2% (active).

Take `Cc1cccc(C(=O)NNC2=C(C(=O)C(F)(F)F)CCC2)c1O`: the inhibition was 93.3% (active). Regarding `CCOc1ccc(NC(=O)Nc2nc(SCC)ns2)cc1`, the inhibition is 12.2% (inactive). With `CCCS(=O)(=O)c1nnnn1-c1cccc(OC)c1` the figure was 76.1% (active); with `O=C(Nc1nc2c(F)cc(F)cc2s1)c1ccc([N+](=O)[O-])o1`, -4% (inactive).

With `O=S(=O)(Nc1nc(-c2sccc2Cl)cs1)c1cc(Cl)ccc1Cl`, the inhibition was 34.1% (inactive).

As to `Cc1cccc(NC(=O)C2CCN(S(=O)(=O)c3ccc4c(c3)NC(=O)CO4)CC2)c1`, the inhibition was 11.7% (inactive).

Consider `O=C(Nc1ccc(Cl)cc1)c1ccc(CN2CCc3ccccc3C2)cc1`, for which the inhibition was 23.1% (inactive). On to `O=C(Nc1ccc(N2CCN(C(=O)c3ccco3)CC2)c(Cl)c1)c1cc2ccccc2o1`, for which the inhibition was 99.1% (active).

For the compound `Oc1c(I)cc(Cl)c2cccnc12`, the inhibition was 104% (active). Turning to `CC1=C(C(=O)OCc2ccc3c(c2)OCO3)C(c2ccccc2)NC(=O)N1` (centres undefined), the inhibition is 96.6% (active). In the case of `CCCCc1nc(N2CCN(C(=O)c3ccco3)CC2)c(C#N)c2c1CCCC2`, the inhibition is 29.5% (inactive). Regarding `CCOC(=O)C(=Cc1ccc(OCc2ccc([N+](=O)[O-])cc2)c(OC)c1)C(=O)OCC`, the inhibition is 11.6% (inactive). Take `CC1C/C(=C/c2ccccn2)C(=O)/C(=C/c2ccccn2)C1` (centres undefined): the inhibition is 96.2% (active).

Take `Cc1cc(Br)ccc1NC(=O)c1cnc(N2CCN(c3ccccn3)CC2)c2ccccc12`: the inhibition is 73.3% (active). For `Cc1ccc(C(=O)NC(=S)N(C)C2CCCCC2)cc1Br`, the inhibition was 106% (active).

For `C/C(=N\NC(=O)c1ccccc1F)c1ccccn1`, the inhibition was 49.5% (inactive). Consider `c1ccc(CN2CCN(c3ncnc4c3[nH]c3ccccc34)CC2)cc1`, for which the inhibition was 73.4% (active). The figure for `c1csc(CCNc2ncnc3sc4c(c23)CCC4)c1` is 62.9% (active); for `COc1cccc(NS(=O)(=O)c2ccc3c(c2)CCN3C(C)=O)c1` it is 41.6% (inactive); for `O=C(NC(NC(=S)Nc1ccccc1)C(Cl)(Cl)Cl)c1cccc(Cl)c1` (centres undefined) it is 23.1% (inactive).

In the case of `CN1C(=O)/C(=C/c2cc(N=Nc3ccccc3)ccc2O)SC1=S`, the inhibition was 98.2% (active). Consider `O=C(NC(NNc1ccc([N+](=O)[O-])cc1)(C(F)(F)F)C(F)(F)F)c1ccc(Cl)cc1`, for which the inhibition is 50.3% (active). On to `Cc1cccc(-n2[nH]c3c4c(ccc3c2=O)C(=O)c2ccccc2C4=O)c1`, for which the inhibition was 37.6% (inactive).

Consider `Cc1ccc(CN2CCN(C(=O)c3cccc4ccccc34)CC2)cc1`, for which the inhibition was 12.3% (inactive). Turning to `O=[N+]([O-])c1ccc(O)c(/C=N/NC(=S)Nc2ccc(Cl)cc2Cl)c1`, the inhibition was 105% (active).

Consider `Cc1cccc(/C=C(\c2nc3ccccc3[nH]2)S(=O)(=O)c2ccccc2)c1`, for which the inhibition was 82.2% (active). As to `CC(C)C[C@H](NC(=O)c1nc[nH]c1C(=O)N(C)Cc1ccccc1)C(=O)OC(C)(C)C`, the inhibition was 26.1% (inactive). Turning to `O=[N+]([O-])c1ccc(Sc2cccc3cccnc23)c([N+](=O)[O-])c1`, the inhibition is 103% (active).
